Consider six molecules from PubChem BioAssay.

Calls of active or inactive are those of the source.

In one experiment the target is Albumin (Bos taurus) (UniProt P02769). Briefly: compounds binding labelled BSA control protein – biochemical, small-molecule microarray, Alexa647 label, 635/667 nm fluorescence, artefact control for SMM control protein annotation, profiling panel (AID 1118).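 Note: score merges 667 nm emission intensity and signal-to-noise per printed compound spot.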 The following applies: BSA-A647 binding, fluorescence 635 nm, higher = more signal.
Experiment [1] can be described thus: probe aXIP binding to arrayed compounds – biochemical, NeuroSMM set, 635/667 nm fluorescence, primary screen (AID 1119).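 Note: probe is the protein aXip251-270 applied at 1 µg/mL to compound-printed slides; binding of probe to printed compounds measured as 667 nm fluorescence plus signal to noise.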 The following applies: small-molecule microarray, higher = more signal, called active from +8 up or from −8 down.
Experiment [2] is described as follows: probe aNOTCH3 binding on compound microarray – biochemical, small-molecule microarray, 635/667 nm fluorescence, primary screen (AID 1120).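 Note: probe is a biotin-tagged antibody raised against NOTCH3 rather than NOTCH3 protein; score merges spot fluorescence near 667 nm with spot signal to noise.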 The note with it: higher = more signal.
Experiment [3] in a line: probe aNOTCH2 binding on compound microarray – biochemical, small-molecule microarray, 635/667 nm fluorescence, primary screen (AID 1121).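 Note: score merges feature fluorescence read at 667 nm with its signal to noise.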 The note with it: higher = more signal.
The target of experiment [4] is Carbonic anhydrase 2 (Homo sapiens) (UniProt P00918). The experiment can be described thus: compounds binding carbonic anhydrase 2 – biochemical, small-molecule microarray, Alexa647-labelled CAII, profiling panel (AID 1122). The following applies: CAII-A647 binding fluorescence, higher = more signal.
Experiment [5] can be described thus: COS7 lysate on small-molecule microarray, probe aHis, 635 nm (AID 1123).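 Note: z-score combines 667nm fluorescence intensity with signal-to-noise per printed compound spot.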 The note with it: COS7 cell lysate, fluorescence, higher = more signal.
The nature of experiment [6]: probe aLAP1 signal on lysate-treated microarray – cell lysate, small-molecule microarray, COS7 lysate, primary screen (AID 1124).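 Note: lysate comes from COS7 cells expressing LAP1 and is applied at 0.3 µg/mL; score merges spot fluorescence near 667 nm with signal-to-noise over triplicate slides.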 The note with it: probe aLAP1, fluorescence, higher = more signal.
The next experiment has as its system Sam68 (KHDRBS1). The experiment can be described thus: compounds binding KHDRBS1 protein – biochemical, small-molecule microarray, 635 nm fluorescence, primary screen (AID 1125).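 Note: score merges 667 nm channel intensity with signal to noise over triplicate slides.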 The following applies: higher = more signal.
For experiment [7], the system named is Chordin-like protein 2 (CHRDL2). The experiment can be described thus: compounds binding chordin-like 2 – biochemical, small-molecule microarray, 635 nm fluorescence, primary screen (AID 1126).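 Note: printed compound slides probed with Chrdl2 protein at 4 µg/mL for 1 h at 4 C; score merges 667 nm emission intensity with signal to noise over three replicate slides.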 The following applies: fluorescence 635 nm, higher = more signal.
Experiment [8] concerns the target Concanavalin-A (Canavalia ensiformis) (UniProt P02866). The experiment can be described thus: compounds binding concanavalin A lectin – biochemical, small-molecule microarray, Alexa647 label, 635 nm, artefact control for SMM control protein annotation, primary screen (AID 1127).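 Note: z combines 667 nm emission intensity with signal-to-noise across three replicate slides.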 The following applies: ConA-A647 binding fluorescence, higher = more signal.
Experiment [9] is described as follows: compounds binding Alexa647 anti-His antibody – biochemical, small-molecule microarray, 635 nm fluorescence, artefact control for SMM control protein annotation, primary screen (AID 1128).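 Note: score merges feature fluorescence with signal-to-noise for each printed compound spot.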 The following applies: higher = more signal.
For experiment [10], the system named is Human papillomavirus type 1a E7 protein (residues 1-88). Briefly: HPV1a E7 small-molecule binders, primary screen, biochemical, small-molecule microarray, residues 1-88, 635 nm (AID 1129). The following applies: small-molecule microarray binding, fluorescence 635 nm; higher = more signal.
For experiment [11], the target named is Focal adhesion kinase 1 (Homo sapiens) (UniProt Q05397). Briefly: PTK2 protein binding on printed compound slides – biochemical, small-molecule microarray, 635/667 nm fluorescence, BSA, DTT, primary screen (AID 1130).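 Note: composite of spot emission at 667 nm and signal to noise over triplicate slides.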 The note with it: 635 nm fluorescence, higher = more signal.
Experiment [12] has as its system Fibrinogen (Alexa647-labelled). Briefly: Alexa647-fibrinogen binding to printed small molecules – biochemical, small-molecule microarray, 635/667 nm fluorescence, artefact control for SMM control-protein annotation, profiling panel (AID 1131).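 Note: z-score merges 667 nm fluorescence with per-spot signal-to-noise over triplicate slides.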 The note with it: fibrinogen-A647 binding fluorescence, higher = more signal.
Experiment [13] addresses Follistatin (Homo sapiens) (UniProt P19883). The experiment can be described thus: FST protein binding to printed compounds – biochemical, small-molecule microarray, 635/667 nm fluorescence, primary screen (AID 1132). The following applies: 635 nm fluorescence, higher = more signal.
The target of experiment [14] is Fibroblast growth factor 2 (Homo sapiens) (UniProt P09038). The experiment can be described thus: basic fibroblast growth factor binding to printed compounds – biochemical, small-molecule microarray, 635/667 nm fluorescence, primary screen (AID 1133). The note with it: FGF2, fluorescence 635/667, higher = more signal.
The nature of experiment [15]: JC-1 mitochondrial potential readout, lung cancer cells – cell-based, A549, JC-1 fluorescence, basal, 24 h, 100 nL, profiling panel (AID 1138).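 Note: A549 lung adenocarcinoma cells under basal conditions with no added stimulus; test concentration not given here.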 The following applies: higher = more signal.
The subject of a further experiment is Lefty1. The experiment can be described thus: Lefty1 protein binding to printed compounds – biochemical, small-molecule microarray, 635/667 nm fluorescence, primary screen (AID 1139). The note with it: fluorescence 635/667, higher = more signal.
Experiment [16] relates to wheat germ agglutinin (Triticum aestivum), Alexa647-labelled. Briefly: Alexa647-WGA lectin binding to printed small molecules – biochemical, small-molecule microarray, 635/667 nm fluorescence, artefact control for SMM control-protein annotation, profiling panel (AID 1140).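 Note: score merges 667 nm feature emission with signal to noise over triplicate slides.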 The note with it: WGA-A647 binding, 635 nm fluorescence, higher = more signal.
Experiment [17] concerns the target Luciferin 4-monooxygenase (Photinus pyralis) (UniProt P08659). The experiment can be described thus: inhibition of purified Photinus pyralis luciferase – biochemical, luminescence, purified enzyme, 2006 set, primary screen (AID 1141).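 Note: cell-free assay with purified firefly luciferase at 100 ng per well in PBS; test concentration not given here.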 The note with it: purified firefly luciferase, SteadyGlo luminescence, 30 min; higher = more signal, called active from +8 up or from −8 down.

Sequence of Concanavalin-A (Canavalia ensiformis) (P02866 whole entry, looked up): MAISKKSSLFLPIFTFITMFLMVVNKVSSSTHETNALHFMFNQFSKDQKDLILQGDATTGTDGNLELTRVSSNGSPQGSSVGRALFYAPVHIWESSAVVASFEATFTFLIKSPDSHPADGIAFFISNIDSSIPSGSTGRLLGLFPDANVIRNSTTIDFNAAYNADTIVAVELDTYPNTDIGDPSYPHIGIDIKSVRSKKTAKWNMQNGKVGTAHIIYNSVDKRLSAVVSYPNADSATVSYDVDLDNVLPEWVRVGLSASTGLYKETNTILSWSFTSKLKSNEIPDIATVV
Sequence of Fibroblast growth factor 2 (Homo sapiens) (P09038 whole entry, looked up): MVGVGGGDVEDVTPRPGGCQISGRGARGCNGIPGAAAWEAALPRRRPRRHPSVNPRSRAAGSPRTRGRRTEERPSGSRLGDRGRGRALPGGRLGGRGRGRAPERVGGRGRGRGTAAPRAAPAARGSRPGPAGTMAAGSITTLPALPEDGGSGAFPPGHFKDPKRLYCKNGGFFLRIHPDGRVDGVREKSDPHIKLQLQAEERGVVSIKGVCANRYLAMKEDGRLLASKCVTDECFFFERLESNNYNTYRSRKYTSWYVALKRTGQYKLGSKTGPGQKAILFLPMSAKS
Sequence of Follistatin (Homo sapiens) (P19883 whole entry, looked up): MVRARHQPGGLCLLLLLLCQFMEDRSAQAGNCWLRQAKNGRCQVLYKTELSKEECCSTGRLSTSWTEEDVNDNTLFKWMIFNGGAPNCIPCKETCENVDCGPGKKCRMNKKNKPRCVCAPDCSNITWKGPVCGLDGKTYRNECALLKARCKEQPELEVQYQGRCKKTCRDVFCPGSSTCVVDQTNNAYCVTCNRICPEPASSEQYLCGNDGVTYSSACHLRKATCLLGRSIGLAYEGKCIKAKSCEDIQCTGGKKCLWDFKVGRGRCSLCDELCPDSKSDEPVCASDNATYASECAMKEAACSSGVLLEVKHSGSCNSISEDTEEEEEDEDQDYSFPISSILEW
Sequence of Focal adhesion kinase 1 (Homo sapiens) (Q05397 whole entry, looked up): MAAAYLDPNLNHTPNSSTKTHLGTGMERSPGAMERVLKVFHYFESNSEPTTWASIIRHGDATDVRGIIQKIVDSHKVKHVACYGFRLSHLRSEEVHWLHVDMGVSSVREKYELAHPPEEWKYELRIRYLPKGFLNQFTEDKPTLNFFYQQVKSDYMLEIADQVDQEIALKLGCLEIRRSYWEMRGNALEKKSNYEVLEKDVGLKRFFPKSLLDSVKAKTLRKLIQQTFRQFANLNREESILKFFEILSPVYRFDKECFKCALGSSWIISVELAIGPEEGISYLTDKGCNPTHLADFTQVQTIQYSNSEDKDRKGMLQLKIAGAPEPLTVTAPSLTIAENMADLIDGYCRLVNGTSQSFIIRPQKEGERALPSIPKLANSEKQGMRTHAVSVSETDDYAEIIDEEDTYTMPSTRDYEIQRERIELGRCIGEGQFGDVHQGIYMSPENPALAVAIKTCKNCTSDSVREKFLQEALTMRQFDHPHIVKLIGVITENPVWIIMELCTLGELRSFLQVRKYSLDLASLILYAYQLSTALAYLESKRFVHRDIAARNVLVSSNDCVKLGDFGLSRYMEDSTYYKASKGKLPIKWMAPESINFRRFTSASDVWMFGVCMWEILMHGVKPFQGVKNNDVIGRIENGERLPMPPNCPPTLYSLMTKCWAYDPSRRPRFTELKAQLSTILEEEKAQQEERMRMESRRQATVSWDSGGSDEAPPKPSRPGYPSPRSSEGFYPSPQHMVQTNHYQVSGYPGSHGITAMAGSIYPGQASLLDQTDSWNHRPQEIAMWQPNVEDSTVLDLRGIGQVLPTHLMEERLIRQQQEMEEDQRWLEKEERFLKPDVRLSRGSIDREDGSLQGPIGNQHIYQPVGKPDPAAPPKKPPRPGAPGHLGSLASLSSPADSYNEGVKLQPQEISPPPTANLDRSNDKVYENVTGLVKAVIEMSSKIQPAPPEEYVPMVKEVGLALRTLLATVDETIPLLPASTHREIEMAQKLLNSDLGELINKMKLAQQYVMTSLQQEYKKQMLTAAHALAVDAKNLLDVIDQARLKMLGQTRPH
Sequence of Luciferin 4-monooxygenase (Photinus pyralis) (P08659 whole entry, looked up): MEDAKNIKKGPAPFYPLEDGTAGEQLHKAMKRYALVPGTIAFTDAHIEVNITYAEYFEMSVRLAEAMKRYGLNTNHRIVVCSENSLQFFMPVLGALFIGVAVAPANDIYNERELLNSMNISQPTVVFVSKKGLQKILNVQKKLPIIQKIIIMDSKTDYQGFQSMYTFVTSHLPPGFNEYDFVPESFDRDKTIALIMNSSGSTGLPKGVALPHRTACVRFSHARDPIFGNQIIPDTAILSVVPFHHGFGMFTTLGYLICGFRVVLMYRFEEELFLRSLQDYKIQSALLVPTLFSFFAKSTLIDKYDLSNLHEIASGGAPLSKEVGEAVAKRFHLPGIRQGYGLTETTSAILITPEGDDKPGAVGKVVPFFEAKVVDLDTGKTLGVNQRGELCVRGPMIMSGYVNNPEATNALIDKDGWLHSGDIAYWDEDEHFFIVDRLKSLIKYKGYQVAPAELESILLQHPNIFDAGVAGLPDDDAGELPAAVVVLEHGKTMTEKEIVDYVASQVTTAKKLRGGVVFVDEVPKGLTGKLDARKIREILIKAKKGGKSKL
Sequence of Albumin (Bos taurus) (P02769 whole entry, looked up): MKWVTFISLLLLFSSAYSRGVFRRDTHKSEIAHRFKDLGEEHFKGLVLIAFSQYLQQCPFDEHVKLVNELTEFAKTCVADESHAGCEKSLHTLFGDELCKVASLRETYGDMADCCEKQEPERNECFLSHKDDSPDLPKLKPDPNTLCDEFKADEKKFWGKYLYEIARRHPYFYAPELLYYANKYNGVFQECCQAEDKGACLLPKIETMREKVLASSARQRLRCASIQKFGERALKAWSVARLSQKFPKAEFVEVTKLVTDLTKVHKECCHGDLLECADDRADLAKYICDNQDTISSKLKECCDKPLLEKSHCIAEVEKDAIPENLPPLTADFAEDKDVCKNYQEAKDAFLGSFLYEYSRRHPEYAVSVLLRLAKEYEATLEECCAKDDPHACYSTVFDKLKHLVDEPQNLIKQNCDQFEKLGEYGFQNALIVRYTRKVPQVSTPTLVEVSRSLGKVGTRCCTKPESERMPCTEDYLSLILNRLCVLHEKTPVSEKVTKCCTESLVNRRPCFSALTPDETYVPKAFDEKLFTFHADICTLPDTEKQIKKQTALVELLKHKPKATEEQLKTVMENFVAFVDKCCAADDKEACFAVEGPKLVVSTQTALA

As to `C=CC[C@@]1(C(=O)NCCN2CCOCC2)N=C(c2ccc(OCCCO)cc2)O[C@@H]1c1ccccc1CN=[N+]=[N-]`, the composite z-score in the experiment with Albumin (Bos taurus) was 0.831; in [2] it was -0.434; in [3] it was -0.397; in [4] it was 0.556; in [5], 2.9; in experiment [6], 0.895. The composite z-score in the experiment with Sam68 (KHDRBS1) was 1.2; in experiment [7], 0.055; in [8], 0.85; in experiment [9], 2.83; in [10] it was 1.23; in experiment [11], 0.269. Besides, the composite z-score is 0.216 in experiment [12]; 0.898 in [13]; -0.224 in [14]; -0.0903 in the experiment on Lefty1; 1 in [16]. Also, the composite Z-score in [1] is -0.0095 (inactive). Moreover, the z-score was 0.127 in experiment [15] and -3.74 (inactive) in [17].
`COC(=O)[C@@]1(Cc2ccc(OC)cc2)[C@H]2c3cc(C(=O)N4CCCC4)n(CCc4ccccn4)c3C[C@H]2CN1C(=O)c1ccccc1`: the composite z-score was 0.348 with Albumin (Bos taurus); 0.268 in experiment [2]; 0.0746 in [3]; 0.862 in experiment [4]; 3.52 in [5]; 0.425 in experiment [6]. The composite z-score in the experiment on Sam68 (KHDRBS1) is -0.724; in experiment [7], -0.236; in experiment [8], 0.949; in experiment [9], 0.0421; in experiment [10] it was 0.201; in [11], 0.579. Also, the composite z-score in experiment [12] is 0.821; in experiment [13], -0.29; in experiment [14], -0.676; in the experiment with Lefty1, -0.91; in [16], 0.0844. In addition, the composite Z-score in experiment [1] is 0.868 (inactive). In addition, the results for the z-score in experiment [15] and in experiment [17] were -1.29 and 2.15 (inactive), respectively.
For `CCOC(=O)C[C@H]1[C@H](OC(=O)c2cc3ccccc3oc2=O)[C@@H](NC(=O)c2ccc3ccccc3c2)c2cc(OCCCO)ccc2N1C(=O)c1ccccc1`, the composite z-score in the experiment with Albumin (Bos taurus) is 0.342; in experiment [2], 0.0745; in experiment [3], -0.123; in experiment [4] it was 0.571; in [5] it was 0.224; in experiment [6], 0.334. Also, the composite z-score amounted to 1.29 in the experiment with Sam68 (KHDRBS1); 0.234 in experiment [7]; 0.275 in experiment [8]; 0.138 in experiment [9]; 1.2 in experiment [10]; 0.482 in [11]. Moreover, the composite z-score was 0.414 in experiment [12]; 1.08 in [13]; 0.512 in experiment [14]; 1.09 with Lefty1; 0.357 in experiment [16]. Further, the composite Z-score in [1] was 0.465 (inactive). Further, the z-score is -0.59 in experiment [15] and 0.151 (inactive) in experiment [17].
In the case of `COC(=O)[C@@]1(Cc2ccc(F)cc2)[C@H]2c3cc(C(=O)N4CCCC4)n(Cc4ccc(Cl)c(C(F)(F)F)c4)c3C[C@H]2CN1C(=O)c1ccccc1`, the composite z-score with Albumin (Bos taurus) turned out to be 1.02; in experiment [2], 1.53; in [3], 0.853; in experiment [4], 0.801; in experiment [5] it was 2.89; in experiment [6], 1.31. In addition, the composite z-score in the experiment with Sam68 (KHDRBS1) is 1.33; in experiment [7], -0.804; in experiment [8], 1.16; in experiment [9] it was 2.45; in [10], 1.23; in [11], 0.777. The composite z-score was 1.01 in experiment [12]; 1.08 in experiment [13]; -0.716 in [14]; -0.862 in the experiment on Lefty1; 1.22 in experiment [16]. Also, the composite Z-score in experiment [1] was 0.267 (inactive). Besides, the figures for the z-score in experiment [15] and in experiment [17] were 0.815 and 1.18 (inactive), respectively.
With `O=C1C2C=CC(C(O)C3CC=CCC3)N(n3cnnc3)C2C(=O)N1Cc1ccccc1` (stereo not given), the composite z-score is -0.952 with Albumin (Bos taurus); -0.213 in [2]; -0.202 in experiment [3]; 0.903 in experiment [4]; 0.233 in [5]; 1.34 in experiment [6]. In addition, the composite z-score in the experiment on Sam68 (KHDRBS1) was 0.185; in experiment [7], -1.69; in experiment [8], -0.137; in experiment [9], 0.794; in experiment [10] it was -0.288; in experiment [11], 0.559. Further, the composite z-score in [12] is 0.909; in [13], -0.439; in [14], -1.14; in the experiment with Lefty1 it was -1.07; in [16] it was 0.451. Besides, in experiment [1], the composite Z-score is 0.241 (inactive). In addition, the z-score is -0.704 in experiment [15] and 0.934 (inactive) in experiment [17].
As for `CC(C)N1C(=O)c2ccccc2[C@](C)(C(=O)NCCCN(C)C)[C@@H]1c1ccc(CO)cc1`, the composite z-score with Albumin (Bos taurus) is 0.222; in experiment [2], -0.149; in experiment [3], -0.0903; in [4] it was 0.526; in experiment [5], 1.45; in experiment [6], 1.01. Moreover, the composite z-score in the experiment on Sam68 (KHDRBS1) is -0.283; in [7] it was -0.85; in experiment [8], -1.41; in [9] it was -0.439; in experiment [10], 0.717; in experiment [11], 2.34. The composite z-score in experiment [12] is 0.562; in experiment [13] it was -0.106; in experiment [14] it was -0.224; in the experiment with Lefty1, -0.573; in experiment [16], 0.231. Besides, the composite Z-score in experiment [1] is -0.264 (inactive). The z-score in [15] is 0.256; in [17], -0.562 (inactive).
